# Rows were chosen to be rich in hits. Some 6.9% of all compounds tested hit in one or more screens of this group.
# VDR inhibitor: Inhibitors of the vitamin D receptor (VDR): qHTS | VDR-SRC2-3 peptide fluorescence polarization, 2 h | Potency, µM, without a hit: max response, negative = inhibition, hits mostly inhibitors | 0.93% of 400,000 active | AID 504847, 2011; note: % is set by controls: 0 for no effect and ±100 for the full control effect
# Target sequence (P11473 whole entry, looked up): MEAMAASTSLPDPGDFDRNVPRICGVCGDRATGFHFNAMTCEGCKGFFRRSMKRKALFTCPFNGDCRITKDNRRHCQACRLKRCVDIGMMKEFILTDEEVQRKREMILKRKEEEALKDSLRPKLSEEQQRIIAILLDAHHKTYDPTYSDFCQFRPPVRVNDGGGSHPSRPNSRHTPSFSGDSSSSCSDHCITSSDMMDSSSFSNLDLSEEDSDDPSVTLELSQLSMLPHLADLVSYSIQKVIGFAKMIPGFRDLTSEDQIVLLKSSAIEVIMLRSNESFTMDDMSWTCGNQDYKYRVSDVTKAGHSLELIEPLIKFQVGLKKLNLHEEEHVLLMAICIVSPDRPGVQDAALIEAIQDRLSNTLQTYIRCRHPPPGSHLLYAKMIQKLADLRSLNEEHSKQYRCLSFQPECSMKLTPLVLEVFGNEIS
#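 Signal is fluorescence polarization, reporting how far test compounds block the interaction of VDR with the SRC2-3 coregulator peptide after a 2 h room-temperature incubation.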
# HP1b chromo inh: HTS for Inhibitors of HP1-beta Chromodomain Interactions with Methylated Histone Tails | Chromobox protein homolog 1 (Homo sapiens), P83916 | AlphaScreen HP1-beta / biotin-H3K9me3 peptide binding | Potency, µM (highest dose often 114 µM), without a hit: top-dose activity change, negative = inhibition, most hits filed as inhibitors | 0.56% of 390,000 active | AID 540317, 2011; note: nearly all actives have a fitted effect of over 70% in size
# Target sequence (P83916 whole entry, looked up): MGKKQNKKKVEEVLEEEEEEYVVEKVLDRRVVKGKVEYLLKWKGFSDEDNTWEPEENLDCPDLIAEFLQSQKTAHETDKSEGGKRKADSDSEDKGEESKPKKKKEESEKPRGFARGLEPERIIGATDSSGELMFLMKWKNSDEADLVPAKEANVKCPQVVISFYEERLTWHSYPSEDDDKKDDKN
#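 HP1-beta protein (50 nM final) preincubated 30 min at room temperature with biotinylated H3(1-18)K9me3 peptide (50 nM) in PBS pH 7.4, 0.01% Tween-20, then compound added for 30 min. AlphaScreen streptavidin donor/nickel chelate acceptor beads (10 ug/mL final), 30 min dark, luminescence read.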
# L3MBTL1 block: qHTS Assay for the Inhibitors of L3MBTL1; Potency, µM (highest dose often 57.1 µM), without a hit: at the top dose activity, negative = inhibition, actives largely listed as inhibitors; 0.66% of 230,000 active; AID 485360, 2010; AlphaScreen L3MBTL1–H3K9me1 peptide binding; note: % is set by controls: 0 for no effect and ±100 for the full control effect; nearly all actives have a fitted effect of over 60% in size
#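 L3MBTL1 50 nM + b-AHA-H3(1-15)K9me1 75 nM, 30 min RT; compound added, 30 min RT; streptavidin donor/Ni-chelate acceptor beads 10 ug/mL each final, 30 min RT dark; AlphaScreen read.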
# PLK1 PBD block: qHTS for Inhibitors of PLK1-PDB (polo-like kinase 1 - polo-box domain): Primary Screen. Serine/threonine-protein kinase PLK1 (Homo sapiens), P53350. Plk1 PBD binding of FITC phosphopeptide, fluorescence polarization. Potency, µM, without a hit: max response, negative = inhibition, actives largely listed as inhibitors. 2.8% of 360,000 active. AID 720504, 2013; note: series mostly up to about 57 µM; % is set by controls: 0 for no effect and ±100 for the full control effect; nearly all actives have a fitted effect of over 65% in size
# JMJD2A Tudor inh: qHTS Assay for Inhibitors of JMJD2A-Tudor Domain; Lysine-specific demethylase 4A (Homo sapiens), O75164; AlphaScreen JMJD2A-Tudor / H3K4me3 peptide binding; Potency, µM (series often up to 114 µM), inactives show top-dose activity change, negative = inhibition, usual class: inhibitors; 4.4% of 390,000 active; AID 504339, 2011; note: % is set by controls: 0 for no effect and ±100 for the full control effect; nearly all actives have a fitted effect of over 50% in size
# BAZ2B inh: qHTS Assay for Inhibitors of BAZ2B; Bromodomain adjacent to zinc finger domain protein 2B (Homo sapiens), Q9UIF8; AlphaScreen BAZ2B-H3K14Ac peptide displacement; Potency, µM (top dose mostly 114 µM), for inactives: at the highest dose activity change, negative = inhibition, hits mostly inhibitors; 4.4% of 360,000 active; AID 504333, 2011; note: % is set by controls: 0 for no effect and ±100 for the full control effect; nearly all actives have a fitted effect of over 60% in size
#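 Protein-peptide AlphaScreen: BAZ2B 50 nM, b-H3K14Ac 50 nM, 1x PBS pH 7.4 + 0.01% Tween-20. Preincubation 30 min RT; cpd 30 min RT (top 110 uM); beads 20 min RT, light-protected.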
# Active calls of the source: *; ? = inconclusive; / = no result given; [ ] = dose if it differs, or a comment. Calls come from the whole dose curve; as a rule, active = well fitted curve in the direction sought with a large enough effect; inconclusive = small, poorly fitted or top-dose-only effect, or another doubt; inactive = no such curve, though single readings can be large; an effect the other way counts as inactive or inconclusive. Potency is the fitted concentration of half-maximal effect.
SMILES,VDR inhibitor,HP1b chromo inh,L3MBTL1 block,PLK1 PBD block,JMJD2A Tudor inh,BAZ2B inh
CCN(CC)S(=O)(=O)c1ccc(N/N=C/c2ccc(O)cc2O)nc1,-20%,37%,?,-9%,-28%,25µM*
Cc1ccc(NC(=O)CN(C)C(=O)CSc2nncn2C)cc1,9%,13%,/,-1%,-14%,0%
Oc1c(C(c2ccccc2)N2CCCCC2)ccc2ccccc12 (stereo unspecified),/,/,/,3µM*,/,/
Cc1cc(N2CCCC2)ccc1/C=C1\NC(=S)N(C)C1=O,?,?,?,48%,22µM*,?
CC(NC(=O)Nc1ccccc1F)C(C)(C)C (stereo unspecified),-6%,40%,8%,1%,-2%,-1%
O=C(O)c1cccc(-n2c(-c3cnccn3)n[nH]c2=S)c1,-8%,30%,3%,-15%,-16%,?
O=C1Cc2cc(S(=O)(=O)N3CCN(c4ccc([N+](=O)[O-])cc4)CC3)ccc2N1,/,/,/,/,-31%,/
COc1ccc(C(=O)N2CCCC(N3CCN(c4ccccc4F)CC3)C2)c(OC)n1 (stereo unspecified),?,15%,/,30µM*,?,-11%
CN(C(=O)CSc1nc(N)cc(=O)[nH]1)C1CCCCC1,/,/,/,-10%,/,/
C=C(C)Cc1c(C)c(C#N)c2[nH]c3ccccc3n2c1=O,6%,37%,/,-6%,-20%,-7%
O=C1C2=C(C(c3ccccc3)=NCCN2)C(c2cccc([N+](=O)[O-])c2)N1c1ccccc1 (stereo unspecified),-5%,-7%,-4%,?,45µM*,-6%
COc1ccccc1N1CCN(CCS(=O)(=O)c2cc(Cl)ccc2Cl)CC1,/,/,/,3%,/,/
O=C1C(NS(=O)(=O)c2cccs2)=C(N2CCN(c3cccc(Cl)c3)CC2)C(=O)c2ccccc21,4%,?,/,-11%,7.1µM*,8.9µM*
O=C(CCN1C(=O)/C(=C\C=C\c2ccccc2)SC1=S)Nc1cccc(C(=O)O)c1,-3%,?,/,27µM*,50µM*,20µM*
COc1cccc(OC)c1OCCN1CCCC1,-6%,19%,1%,-11%,-22%,-5%
CCc1ccc(C(=O)c2cnc3ccc(OC)cc3c2N2CCN(CC)CC2)cc1,-10%,19%,-17%,-6%,-30%,50µM*
FC(F)Oc1ccc(NC(=S)NNc2ccnc3cc(Cl)ccc23)cc1,35µM*,?,-8%,-20%,?,?
O=C(CN1C(=O)CCSc2ccccc21)Nc1ccc2c(c1)OCO2,9%,13%,-1%,-5%,-9%,-19%
O=[N+]([O-])c1cc(-c2nc(-c3ccccc3)no2)ccc1N1CCCC1,9%,42%,/,/,-1%,1%
O=C(CC(NCc1ccccn1)C(=O)O)Nc1ccccc1Cl (stereo unspecified),6%,59%,20µM*,1%,20µM*,2.8µM*
CC(=O)c1cccc(NC(=O)Cn2nc(C(F)(F)F)c3c2CCC3)c1,4%,38%,/,/,-7%,1%
O=C(Cc1ccccc1)NC1CC(=O)N(c2ccc3c(c2)OCCO3)C1 (stereo unspecified),4%,54%,/,/,-11%,6%
CN(CCOCCOc1ccc(F)cc1)Cc1ccccc1,-25%,?,-4%,-18%,13µM*,79µM*
CN(C)c1ccc(C(CNS(=O)(=O)c2ccc(F)cc2)c2c[nH]c3ccccc23)cc1 (stereo unspecified),-10%,?,?,-19%,25µM*,18µM*
CCN(CC)c1ccc(/C=N/N2CCN(Cc3cccc4ccccc34)CC2)c(O)c1,-17%,?,-8%,-10%,7.1µM*,?
SMILES,VDR inhibitor,HP1b chromo inh,L3MBTL1 block,PLK1 PBD block,JMJD2A Tudor inh,BAZ2B inh
Cc1c(C(=O)N(Cc2ccc(N(C)C)cc2)C2CCS(=O)(=O)C2)oc2ccccc12 (stereo unspecified),-5%,?,-17%,6%,14µM*,28µM*
N#CCCn1c(=O)c(-c2ccc(Cl)cc2)nc2cnc(Nc3ccccc3)nc21,0%,/,/,/,/,/
CCN(C(=O)Cn1c(=O)n(CCCS(=O)(=O)C2CCCCC2)c(=O)c2ccccc21)c1cccc(C)c1,-10%,32%,/,/,-3%,-3%
C=CCn1c(N)c(C(=O)N2CCN(C)CC2)sc1=S,4%,-8%,-3%,?,-8%,1%
COc1cccc(C=NNc2nnc(NN=Cc3cccc(OC)c3OC)c3ccccc23)c1OC,-7%,?,/,-6%,35µM*,/
CC(/C=N/n1c(-c2ccccc2)n[nH]c1=S)=C\c1ccco1,2%,-20%,-4%,-28%,50µM*,50µM*
O=C(NCCN1CCN(c2ccccc2)CC1)c1ccccc1F,-21%,27%,/,24µM*,?,2%
CCOc1ccccc1N1CC(C(=O)N2CCc3ccccc3C2)CC1=O (stereo unspecified),?,-9%,/,3.4µM*,28µM*,-8%
CN(C)Cc1ccccc1Sc1ccc2c(c1)CCCC2,-4%,?,/,-14%,0.63µM*,/
CC(=O)N(Cc1ccc(F)cc1)c1cccc(C)c1C,14%,47%,-2%,-4%,-1%,-13%
COc1cc2c(=O)[nH]c3cc([N+](=O)[O-])ccc3c2cc1[N+](=O)[O-],/,/,/,3%,/,/
CCOc1cc(C(N)=O)cc(Cl)c1OCc1ccccc1,4%,24%,4%,-8%,-12%,?
CC(=O)Nc1ccc2c(c1)C(C)(C)C(C)N2C (stereo unspecified),45µM*,21%,/,-1%,-17%,?
CCCN(Cc1cc2cccc(C)c2[nH]c1=O)C(=O)c1cccc(Cl)c1,0%,3%,/,/,-28%,-4%
COCC(=O)n1nc(NCc2ccc(OC)cc2)nc1NCc1ccc(OC)cc1,-28%,-10%,/,12µM*,-13%[11.4 µM],-29%
COc1ccc(OCCCC(=O)Nc2nc(C)c(C(C)=O)s2)cc1,3%,-5%,7%,-29%,?,2%
CC(C)(C)C1CCC(=NNc2ncc(C(F)(F)F)cc2Cl)CC1 (stereo unspecified),9%,13%,/,-7%,-30%,79µM*
O=C(CSc1ccccn1)Nc1ccc(NC(=O)CSc2ccccn2)cc1,10%,27%,4%,1%,-8%,-4%

# Source: PubChem BioAssay (National Center for Advancing Translational Sciences (NCATS))
